82 compounds from PMC4336329 (PLoS ONE, 2015) can be followed below.

The whole screen tested about 310,000 compounds, of which about 14,000 (4.5%) showed an effect of 50% or more. The effect is printed as a negative number. This is one part of a sample in which strong results are shown more often than they occur.
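Also: peak tail current of the secondary pulse compared with the same well before compound.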

In the assay the target is human ether-à-go-go-related gene (hERG) potassium channel (human, UniProt Q12809). Put plainly: primary screen, population patch clamp on CHO cells stably expressing hERG; higher = less effect of the substance.
Chain of human ether-à-go-go-related gene (hERG) potassium channel (Q12809 whole entry, looked up): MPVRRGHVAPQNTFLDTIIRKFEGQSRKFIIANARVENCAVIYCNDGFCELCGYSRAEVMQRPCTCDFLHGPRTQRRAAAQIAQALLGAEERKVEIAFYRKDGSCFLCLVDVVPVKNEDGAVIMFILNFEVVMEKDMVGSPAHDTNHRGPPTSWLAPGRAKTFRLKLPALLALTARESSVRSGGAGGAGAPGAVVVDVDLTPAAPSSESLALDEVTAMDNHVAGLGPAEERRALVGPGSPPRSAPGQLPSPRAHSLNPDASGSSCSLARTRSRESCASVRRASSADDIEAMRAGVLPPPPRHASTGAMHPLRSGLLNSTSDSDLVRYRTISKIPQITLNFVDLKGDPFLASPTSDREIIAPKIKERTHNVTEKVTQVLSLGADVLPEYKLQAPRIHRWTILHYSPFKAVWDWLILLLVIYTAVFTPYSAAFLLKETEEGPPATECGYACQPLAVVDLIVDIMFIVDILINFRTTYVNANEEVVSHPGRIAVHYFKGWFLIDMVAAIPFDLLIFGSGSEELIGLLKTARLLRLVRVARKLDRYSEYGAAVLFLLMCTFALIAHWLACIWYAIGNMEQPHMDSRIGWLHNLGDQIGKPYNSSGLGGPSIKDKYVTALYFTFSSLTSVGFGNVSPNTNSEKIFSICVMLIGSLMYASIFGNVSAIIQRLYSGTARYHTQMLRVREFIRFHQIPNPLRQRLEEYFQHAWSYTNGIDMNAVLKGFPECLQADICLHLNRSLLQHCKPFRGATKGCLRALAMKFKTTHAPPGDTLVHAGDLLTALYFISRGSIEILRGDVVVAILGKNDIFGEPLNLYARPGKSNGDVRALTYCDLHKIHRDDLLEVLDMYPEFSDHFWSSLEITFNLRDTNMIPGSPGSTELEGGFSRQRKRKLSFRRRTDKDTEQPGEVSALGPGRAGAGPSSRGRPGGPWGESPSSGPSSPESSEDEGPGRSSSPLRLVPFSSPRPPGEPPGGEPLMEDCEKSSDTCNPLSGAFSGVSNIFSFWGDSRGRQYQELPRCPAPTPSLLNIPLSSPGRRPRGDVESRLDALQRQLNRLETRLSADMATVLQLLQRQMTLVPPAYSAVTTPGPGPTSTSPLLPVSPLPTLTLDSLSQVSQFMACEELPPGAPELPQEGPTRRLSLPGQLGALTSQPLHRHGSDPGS
As to `O=C(COc1ccccc1)Nc1ccc(CN2CCCCC2)cc1`, the “hERG current change (%, negative = inhibition) at 10uM” value is on record as -26.9%.
For the compound `COc1ccc(CNCc2cc(C)c(OC)cc2C)c(OC)c1.O=C(O)C(=O)O`, the “hERG current change (%, negative = inhibition) at 10uM” value was -54.9%.
Consider `COc1ccc(CCNC(=O)C23CN(Cc4ccccc4)CC2C(c2ccc([N+](=O)[O-])cc2)=NO3)cc1` (stereo not shown), for which the “hERG current change (%, negative = inhibition) at 10uM” value was -74.8%.
Regarding `COc1ccc(OCC(=O)N2CCC3(CC2)CC(=O)c2ccccc2O3)cc1`, the “hERG current change (%, negative = inhibition) at 10uM” value is -88.9%.
On to `CCc1cccc(C)c1NC(=S)NCc1ccccc1`, for which the “hERG current change (%, negative = inhibition) at 10uM” value is given as 0.76%.
Then `Cc1ccc2cc(CCNC(=O)c3ccco3)c(=O)[nH]c2c1`, with -13.6%; and `CC(=O)Nc1ccc(S(=O)(=O)N2CCC(C(=O)NC3CCCC3)CC2)cc1`, with -0.813%.
With `COc1cccc(CC2(CO)CCCN(Cc3cn[nH]c3-c3ccc(F)cc3)C2)c1` (stereo not shown), the “hERG current change (%, negative = inhibition) at 10uM” value is recorded as 6.58%.
As to `COc1ccc(N(CC(=O)NCCOc2ccccc2)S(=O)(=O)c2ccc(C)cc2)cc1`, the “hERG current change (%, negative = inhibition) at 10uM” value is -54.8%.
On to `Cc1ccc(CNCc2ccccc2Cl)cc1.Cl`, for which the “hERG current change (%, negative = inhibition) at 10uM” value is recorded as -7.02%.
For `CN1CCN(c2nc(-c3ccccc3)ncc2S(=O)(=O)c2ccccc2)CC1`, the “hERG current change (%, negative = inhibition) at 10uM” value is on record as -63.2%.
Consider `CN(Cc1ccccc1)S(=O)(=O)c1ccc(OCC(=O)NCc2cccnc2)cc1`, for which the “hERG current change (%, negative = inhibition) at 10uM” value was found to be 0.509%.
With `COc1ccc(C2=NOC(C(=O)Nc3ccc4c(c3)OCCO4)C2)c(OC)c1` (stereo not shown), the “hERG current change (%, negative = inhibition) at 10uM” value worked out at 3.96%.
In the case of `CCOn1c(=O)c(-c2ccc(Br)cc2)[n+]([O-])c2ccccc21`, the “hERG current change (%, negative = inhibition) at 10uM” value is on record as 13.6%.
As for `COc1ccc(CN2CCN(Cc3c[nH]c4ccccc34)CC2CCO)c(F)c1` (stereo not shown), the “hERG current change (%, negative = inhibition) at 10uM” value is -41.4%.
For the compound `C=CC[N+]1(CC#Cc2ccccc2)CCCC1.[Br-]`, the “hERG current change (%, negative = inhibition) at 10uM” value was 18.4%.
Take `O=c1[nH]c(=S)n(CCC2=CCCCC2)c(O)c1C=NCCCn1ccnc1`: the “hERG current change (%, negative = inhibition) at 10uM” value is -69.3%.
As to `Nc1ccccc1-c1nnc(SCc2ccccc2Cl)[nH]c1=O`, the “hERG current change (%, negative = inhibition) at 10uM” value is on record as -0.313%.
Under `COc1ccc(CNC(=O)OCCN2CCN(S(=O)(=O)c3ccc(C)cc3)CCC2=O)cc1` stands -35.9%; under `O=C(Nc1ccccc1N1CCOCC1)c1ccc([N+](=O)[O-])o1`, -17.9%; under `CC1CCN(C2=NC(=O)/C(=C/c3cccc(O)c3)S2)CC1`, -18.5%.
On to `CCc1ccc(NC2=CC(=O)CC(c3ccco3)C2)cc1` (stereo not shown), for which the “hERG current change (%, negative = inhibition) at 10uM” value is reported as 5.49%.
Then `O=C(NCCN1CCOCC1)c1cc2sccc2n1Cc1ccc(Cl)cc1`, with -59.9%; and `S=C(NCCCN1CCOCC1)NC1CCCC1`, with 8.32%; and `CCSc1nnc(NC(=O)CSc2nccn2-c2cc(C)cc(C)c2)s1`, with -2.92%.
As for `CNc1nc(N(C)C)nc(N(C)C)n1`, the “hERG current change (%, negative = inhibition) at 10uM” value is -7.71%.
As to `Cc1ccc(-c2cc(C(=O)Nc3c(C)n(C)n(-c4ccccc4)c3=O)no2)cc1`, the “hERG current change (%, negative = inhibition) at 10uM” value amounted to -25.3%.
`Cc1ccc(S(=O)(=O)C(C#N)c2nc3ccccc3nc2OC(C)C)cc1` (stereo not shown): the “hERG current change (%, negative = inhibition) at 10uM” value was -5.65%.
As to `COCCCNC(=O)Cn1cnc2sc(C)c(S(=O)(=O)N3CC(C)CC(C)C3)c2c1=O` (stereo not shown), the “hERG current change (%, negative = inhibition) at 10uM” value stood at -0.637%.
For `O=C(CSc1ccc2nnc(-c3cccnc3)n2n1)NCc1ccc2c(c1)OCO2`, the “hERG current change (%, negative = inhibition) at 10uM” value is reported as -53.3%.
Consider `Cc1ccc(NC(=O)CCSc2nnc(-c3ccco3)o2)cc1`, for which the “hERG current change (%, negative = inhibition) at 10uM” value amounted to 9.02%.
For the compound `O=C(O)CCN1c2ccccc2Sc2ccccc21`, the “hERG current change (%, negative = inhibition) at 10uM” value was 16.5%.
Then `Clc1ccc(OCCn2c(-c3ccco3)nc3ccccc32)cc1`, with -26.7%.
`CCc1ccc(OCC(=O)NNC(=O)C2CCN(c3ncnc4sc(C)c(C)c34)CC2)cc1`: the “hERG current change (%, negative = inhibition) at 10uM” value is -45.3%.
Consider `CC1CCCCC1N(C)C1CCN(C(=O)CNC(=O)/C=C/c2cccc(Cl)c2)CC1` (stereo not shown), for which the “hERG current change (%, negative = inhibition) at 10uM” value was -73.6%.
Turning to `CCCCCN(C(=O)CCC(=O)OCc1ccc(Cl)cc1Cl)c1c(N)n(CCCC)c(=O)[nH]c1=O`, the “hERG current change (%, negative = inhibition) at 10uM” value is on record as -50.1%.
With `O=C1Cc2cc(S(=O)(=O)NCc3ccccc3Cl)cc3c2N1CCC3`, the “hERG current change (%, negative = inhibition) at 10uM” value came out at 6.14%.
For the compound `CCN(CC)CCOc1ncnc2c1oc1ccccc12`, the “hERG current change (%, negative = inhibition) at 10uM” value was -39.1%.
For `CCn1c(CCNC(=O)c2cccs2)nnc1SCC(=O)NC1CCCCC1`, the “hERG current change (%, negative = inhibition) at 10uM” value turned out to be 0.651%.
In the case of `O=C(OCC(=O)c1ccc([N+](=O)[O-])cc1)/C(=C/c1ccc(Cl)cc1)NC(=O)c1ccccc1`, the “hERG current change (%, negative = inhibition) at 10uM” value is listed as -63.3%.
`COc1ccc(C(=O)c2c(C)oc3ccc(O)c(CN4CCOCC4)c23)cc1`: the “hERG current change (%, negative = inhibition) at 10uM” value is -29.5%.
On to `CN(C)S(=O)(=O)c1ccc2c(c1)Cc1cc(S(=O)(=O)N(C)C)ccc1-2`, for which the “hERG current change (%, negative = inhibition) at 10uM” value worked out at 20.1%.
`Cc1c(CN(C)C)c2c(n1Cc1ccccc1)C(=O)c1ccc(Br)cc1-2.Cl`: the “hERG current change (%, negative = inhibition) at 10uM” value is -74.5%.
`CCCc1c(-c2ccc(O)cc2)nn(-c2ccc(O)cc2)c1-c1ccc(O)cc1`: the “hERG current change (%, negative = inhibition) at 10uM” value is 12.6%.
With `CC(C)Oc1cccc(C(=O)C2CCCN(Cc3ccon3)C2)c1` (stereo not shown), the “hERG current change (%, negative = inhibition) at 10uM” value is on record as -3.37%.
Under `COCCNC(=O)c1cc2c(=O)n3cccc(C)c3nc2n1C` stands 11.7%; under `CN(CC(O)CN)CC(O)CN1CCCCC1.Cl` (stereo not shown), 4.64%; under `COc1ccc(Nc2nc(N)nc(CN(C)C3CCCCC3)n2)cc1`, -57.5%.
As to `c1ccc(CN2CCN(C(c3ccccc3)c3nnnn3Cc3ccccc3)CC2)cc1` (stereo not shown), the “hERG current change (%, negative = inhibition) at 10uM” value is -64.7%.
As to `COc1ccc(S(=O)(=O)N2CCCCC2)cc1NC(=O)CN(Cc1ccco1)Cc1ccco1`, the “hERG current change (%, negative = inhibition) at 10uM” value was -23.7%.
On to `COCCOC(=O)c1c(C)oc2ccc(O)c(CN3CCC(C)CC3)c12`, for which the “hERG current change (%, negative = inhibition) at 10uM” value is -29.8%.
As to `Fc1cccc(NC(=S)NCCCN2CCOCC2)c1`, the “hERG current change (%, negative = inhibition) at 10uM” value is given as -0.1%.
On to `Cc1cc(S(=O)(=O)N2CCN(c3c(C)cccc3C)CC2)ccc1F`, for which the “hERG current change (%, negative = inhibition) at 10uM” value was -4.1%.
Under `Cc1cc(C)cc(OCC(=O)Nc2ccc(N3CCCC3)cc2)c1` stands 11.9%; under `Cc1cccc(-c2nnc(NC(=O)c3cccs3)s2)c1`, -21.7%; under `COc1cc(C2NC(=O)NC(c3ccccc3)=C2C(C)=O)ccc1OCC#N` (stereo not shown), -8.43%.
Regarding `Nc1ccc(S(=O)(=O)Nc2nc(-c3ccccc3)cc(-c3ccccc3)n2)cc1`, the “hERG current change (%, negative = inhibition) at 10uM” value is 21.6%.
For `CC(=O)N1CCN(Cc2nc(C(c3ccccc3)c3ccccc3)no2)CC1`, the “hERG current change (%, negative = inhibition) at 10uM” value is 10.8%.
For the compound `CCN1CCN(c2cc(C)c3cc(NC(=S)N4CCN(c5ccccc5)CC4)ccc3n2)CC1`, the “hERG current change (%, negative = inhibition) at 10uM” value is reported as -0.088%.
In the case of `O=C(NCCCn1ccnc1)c1cc(-c2cccnc2)nc2ccc(Br)cc12`, the “hERG current change (%, negative = inhibition) at 10uM” value is reported as -45.1%.
Then `Nc1nc(CCl)nc(Nc2ccccc2)n1`, with 20.7%; and `COc1ccc(-c2cc(C3CCN(Cc4ccc([N+](=O)[O-])cc4)CC3)[nH]n2)cc1`, with -73%.
As for `CN1CCc2c(sc(NC(=O)Cc3ccccc3)c2C#N)C1.Cl`, the “hERG current change (%, negative = inhibition) at 10uM” value was determined as -7.24%.
Turning to `O=C(O)c1cccc(Nc2ncnc3ccccc23)c1`, the “hERG current change (%, negative = inhibition) at 10uM” value is listed as 17.3%.
`COCCn1c(COc2ccc(OC)cc2)nc2ccccc21`: the “hERG current change (%, negative = inhibition) at 10uM” value was found to be -14.3%.
Take `Cc1noc(C)c1COc1ccc(C(=O)N2CCN(c3ccccn3)CC2)cc1`: the “hERG current change (%, negative = inhibition) at 10uM” value is reported as -31.8%.
Regarding `O=c1c2c(-c3ccc([N+](=O)[O-])cc3)csc2nc2n1CCC2`, the “hERG current change (%, negative = inhibition) at 10uM” value is on record as -77.6%.
With `CC(C)CC(=O)NC1(C(F)(F)F)C(=O)Nc2c1c(=O)n(C)c(=O)n2C` (stereo not shown), the “hERG current change (%, negative = inhibition) at 10uM” value is 10.5%.
Under `CCN(CC(=O)NCc1cccs1)C(=O)CCc1c[nH]c2ccccc12` stands -17.6%; under `COCCN(C(C)=O)c1nnc(-c2cnccn2)s1`, 6.11%.
Take `Cc1ccc2[nH]c3c(=O)n(CCN4CCNCC4)cnc3c2c1`: the “hERG current change (%, negative = inhibition) at 10uM” value is on record as 7.36%.
As for `N#Cc1nc(-c2ccc(F)cc2)oc1N1CCCCC1`, the “hERG current change (%, negative = inhibition) at 10uM” value is listed as 8.29%.
As to `COC(=O)C1CCN(Cc2cn(-c3ccccc3)nc2-c2ccc3c(c2)OCO3)CC1`, the “hERG current change (%, negative = inhibition) at 10uM” value is -33.7%.
Consider `COc1ccc(CNC(=O)c2cc(=O)c3cc(C)cc(C)c3o2)cc1`, for which the “hERG current change (%, negative = inhibition) at 10uM” value is reported as 2.04%.
Then `Cc1cc(C(F)F)n2ncc(C(=O)NCCc3ccc(Cl)cc3)c2n1`, with -45%; and `COc1ccc2oc(C)c(C(=O)c3ccccc3)c2c1`, with -7.34%.
With `CCCn1c(NC(=O)CCS(=O)(=O)c2ccc(C)cc2)nc2ccccc21`, the “hERG current change (%, negative = inhibition) at 10uM” value is reported as -24.2%.
As for `Cn1c(N)c(C(=O)COC(=O)COc2ccc(Cl)cc2)c(=O)n(C)c1=O`, the “hERG current change (%, negative = inhibition) at 10uM” value is given as -23.1%.
Consider `CCOc1ccc(NC(=S)N(CCN2CCOCC2)Cc2cc3cc4c(cc3[nH]c2=O)OCO4)cc1`, for which the “hERG current change (%, negative = inhibition) at 10uM” value is given as -34.6%.
As to `Cc1ccc(CN2CCN(Cc3cccc(C)n3)CC2CCO)cc1` (stereo not shown), the “hERG current change (%, negative = inhibition) at 10uM” value amounted to -40.2%.
For the compound `CCc1nnc(NC(=O)CSc2nnc(-c3ccco3)n2CC)s1`, the “hERG current change (%, negative = inhibition) at 10uM” value is 13.7%.
As to `O=C(Nc1cccc2ncccc12)c1ccccc1Cl`, the “hERG current change (%, negative = inhibition) at 10uM” value is given as 18.6%.
